Laboratory results from PubChem BioAssay (NCATS).
Inconclusive results are not listed. A number with no mark means an inactive call. The source made the active and inactive calls. Calls come from the whole dose curve; as a rule, active = well fitted inhibition curve with a large enough effect; inconclusive = small, poorly fitted or top-dose-only effect; inactive = flat fitted curve, though single readings scatter.

biological target: Calcium and integrin-binding protein 1 (Homo sapiens) (UniProt Q99828); assay: Primary qHTS for Identification of Calcium Integrin Binding Protein 1 (CIB1) Competitor (AID 1508620); details: CIB1-GST / FITC-alphaIIb peptide fluorescence polarization; series mostly up to 114 µM; activity change, negative = inhibition: at the top concentration;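 note: GST tagged CIB1 binding a fluorescein labelled alphaIIb integrin peptide tracer; top concentration of the series differs between compounds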
Sequence (Q99828 whole entry, looked up): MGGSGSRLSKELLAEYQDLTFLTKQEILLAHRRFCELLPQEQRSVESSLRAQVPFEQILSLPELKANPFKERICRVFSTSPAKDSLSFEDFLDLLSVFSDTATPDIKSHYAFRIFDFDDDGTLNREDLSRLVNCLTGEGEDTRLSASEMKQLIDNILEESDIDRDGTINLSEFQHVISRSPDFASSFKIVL
In short: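 CIB1-GST (1 uM final) and compound incubated 15 min at room temperature before adding FITC-alphaIIb peptide tracer (100 nM final). Competition for binding read by fluorescence polarization (ex 480, em 540) after another 15 min at room temperature.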
% is set by controls: 0 for no effect and ±100 for the full control effect.

Q: How did the “activity change, negative = inhibition” value turn out when `N#CC1=C(Nc2nc3ccccc3o2)OC2=C(C(=O)CCC2)C1c1[nH]ncc1Cl` (stereo unspecified) was run?
A: -8.19%

Q: For `Oc1ccc(CNc2cc(Br)ccn2)c2cccnc12`, which “activity change, negative = inhibition” value is on record?
A: -3.04%

Q: How did the “activity change, negative = inhibition” value turn out when `COc1ccc(OCc2nnc3n2N=C(c2ccccc2)CS3)cc1` was run?
A: -1.95%

Q: `Cc1cc2c(s1)c1cnn(Cc3ccc(C#N)cc3)c(=O)c1n2C` was tested. Which “activity change, negative = inhibition” value did it give?
A: 0.5%

Q: How did the “activity change, negative = inhibition” value turn out when `Cc1noc(C)c1-c1ccc2ncnc(NCc3cccc(-c4ccccc4)c3)c2c1` was run?
A: 4.75%

Q: How did the “activity change, negative = inhibition” value turn out when `O=[S+]([O-])(Nc1nccs1)c1ccc(NCc2ccc(Cl)c(Cl)c2)cc1` was run?
A: -13.8%

Q: With `Cc1cc(C)n2ncc(C(=O)N3CCCC3)c2n1` as the compound, how does the “activity change, negative = inhibition” value read?
A: -8.67%

Q: `Cc1cccc(-n2cnc3cc(C(=O)N4CCCC(C(C)C)C4)ccc32)c1` (stereo unspecified) was tested. Which “activity change, negative = inhibition” value did it give?
A: -3.3%

Q: Which “activity change, negative = inhibition” value does the source give for `FC(F)(F)c1ccc(-c2nc(NCc3ccc(-c4ccnc(C(F)(F)F)c4)cc3)c3ccccc3n2)cc1` here?
A: 5.6%

Q: For `Cc1cccc2oc(NC3=NC(c4[nH]ncc4Cl)C4=C(CCCC4=O)N3)nc12` (stereo unspecified), which Potency is on record?
A: inactive

Q: With `c1nc(NCCCN2CCOCC2)c2cc(-c3ccc4c(c3)OCO4)ccc2n1` as the compound, how does the “activity change, negative = inhibition” value read?
A: -3.8%

Q: With `Cc1ccnc(NC(=S)N2CCN(c3cccc([N+](=O)[O-])c3)CC2)c1` as the compound, how does the “activity change, negative = inhibition” value read?
A: -15.1%

Q: How did the “activity change, negative = inhibition” value turn out when `O=C1CCCC2=C1C(c1cnccc1C(F)(F)F)N=C(Nc1nc3ccccc3o1)N2` (stereo unspecified) was run?
A: -3.02%

Q: How did the “activity change, negative = inhibition” value turn out when `Cc1cc(C)nc(NC(=S)N2CCN(c3cccc4ccccc34)CC2)c1` was run?
A: -8.69%

Q: How did the “activity change, negative = inhibition” value turn out when `O=C(Nc1ccc(Cl)c(Cl)c1)Nc1nnc(NC2CCNCC2)s1` was run?
A: -13.3%

Q: `O=S(=O)(Nc1nc(-c2ccccc2C(F)(F)F)nc2ccccc12)c1ccc(-c2cccnc2)cc1` was tested. Which “activity change, negative = inhibition” value did it give?
A: 1.38%

Q: With `O=C1c2ccccc2C(=O)N1c1cccc2ccncc12` as the compound, how does the “activity change, negative = inhibition” value read?
A: -3.22%

Q: For `O=S(=O)(c1ccc2c(c1)OCCO2)C1CCC(O)CC1` (stereo unspecified), which Potency is on record?
A: inactive

Q: With `Cc1ccc(-c2nnc(N3CCC(C(N)=O)CC3)s2)cc1` as the compound, how does the “activity change, negative = inhibition” value read?
A: 4.74%

Q: With `Cc1ccc(OCCn2c(CCNC(=O)c3ccccc3C(F)(F)F)nc3ccccc32)cc1` as the compound, how does the “activity change, negative = inhibition” value read?
A: 0.445%

Q: Which “activity change, negative = inhibition” value does the source give for `CC(C)(C)OC(=O)N1CCN(c2ccc(NCc3ccc(-c4ccc(C#N)cc4)nc3)cc2)CC1` here?
A: 0.0168%
